Bioassay records (PubChem)
Shown is part of a subset that was picked to be rich in hits.
HTT ATP protect: protects HTT-Q103 PC12 cells, measured by ATP. PC12 HTT-Q103 induced, cytoprotection, ATP luminescence, 40 h. Potency, µM (titrated, usually from 56.4 µM), for inactives: cytoprotection (ATP increase), actives largely listed as activators. hit rate 0.14% among 230,000. AID 1471; also: potency is read from the fitted curve at half-maximal effect; % of control where 0% means no effect; nearly all actives have a fitted effect of over 45% in size
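PC12 cells with ecdysone-inducible HTT exon 1 Q103-GFP, induced with 100 nM tebufenozide and co-treated with library compounds in a dose series (1536-well, 1500 cells/well). Cytoprotection read as ATP content by ATPlite luminescence.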
PNC assembly inh: blocks assembly of the perinucleolar compartment; PC3M PTB-GFP, PNC prevalence imaging, 16 h; active compounds read low; activity change (PNC), negative = inhibition, % at 10 µM; hit rate 3.1% among 140,000;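 active = readout at or below -70, meaning at least 70% loss of cells showing the perinucleolar compartment, a nuclear body marking cancer cells; inconclusive = readout between -30 and a set limit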;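 also: plate controls were DMSO wells for no effect and camptothecin positive control wells for full effect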
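PC3M cells stably expressing PTB-GFP, 750–1000 cells/well, treated 16 h at 37 °C with compound (23 nl of library stock), in duplicate. After paraformaldehyde fixation and Hoechst stain, imaged at 20x; PNC prevalence scored by image analysis.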
HttQ103 aggreg: mutant huntingtin aggregation inhibition. PC12 HttQ103-GFP aggregates, Acumen cytometry, 40 h. Potency, µM (highest dose often 46.1 µM), without a hit: top-dose activity change, negative = inhibition, most hits filed as inhibitors. hit rate 1.1% among 220,000; also: potency is read from the fitted curve at half-maximal effect; % is scaled to controls: 0 for no effect and ±100 for the full control effect; nearly all actives have a fitted effect of over 60% in size
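Quantitative HTS on tebufenozide-induced (100 nM) PC12 cells stably expressing polyQ103 Huntingtin exon 1–GFP. Reduction of bright GFP aggregates, detected by laser scanning cytometry after lysis, identified actives across the titration.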
* = called active by the depositor; u = inconclusive; x = not tested or not shown; [ ] = dose if it differs, or a comment. Unless noted, calls follow the shape of the dose curve; as a rule, active = well fitted curve in the direction sought with a large enough effect; inconclusive = small, poorly fitted or top-dose-only effect, or another doubt; inactive = no such curve, though single readings can be large; an effect the other way counts as inactive or inconclusive.

SMILES	HTT ATP protect	PNC assembly inh	HttQ103 aggreg
COc1ccc([C@H]2Sc3ccccc3N(CCN(C)C)C(=O)[C@H]2OC(C)=O)cc1	-2.6%[40.3 µM]	x	x
O=C(OCCN1CCOCC1)c1ccc(OCCN2CCOCC2)cc1	19.9%	-84.6*	-1.6%
O=C1CC(N2CCN(C/C=C/c3ccccc3)CC2)C(=O)N1Cc1cccs1 (configuration not stated)	-3.2%[10 µM]	-12.8	5.3%
CC(C)c1ccccc1NC(=O)c1ccc(CN(c2ccccc2)S(=O)(=O)c2ccccc2)cc1	x	u	3.8%
CCN1CCN(C(=O)CN(CC)S(=O)(=O)c2ccc(Cl)cc2)CC1	-37.7%	8.4	2.8%
COc1cc(C(=O)OCc2cc3ccccc3[nH]c2=O)cc(OC)c1OC	-15.1%[0.074 µM]	-100.0*	14.0%
Cc1ccc(S(=O)(=O)N2CCCC(C(=O)NC3=NCCS3)C2)cc1 (configuration not stated)	2.4%[10 µM]	-102.6*	-9.3%
CCC1(CC)Cc2ccccc2-c2nc(NCCO)[nH]c(=O)c21	3.1%[10 µM]	-100.0*	-2.3%
CC(C)(C)c1csc(NC(=O)c2ccc(Cl)s2)n1	-104.9%	22.1	8.91µM*
Cc1nc2sccn2c(=O)c1Br	8.5%[10 µM]	10.2	5.9%
CCC1CCCCN1S(=O)(=O)c1ccc(C(=O)Nc2nnc(-c3cccs3)o2)cc1 (configuration not stated)	27.7%[10 µM]	-18.2	11.2µM*
COc1ccc(-n2c(C)cc(C(=O)CN3C(=O)NC4(CCCc5sccc54)C3=O)c2C)cc1 (configuration not stated)	u	32.5	u
CN1CC2([N+](=O)[O-])CC=C(OCCO)C([N+](=O)[O-])(C1)C2 (configuration not stated)	x	-114.6*	5.1%
FC(F)(F)c1cc(-c2ccco2)nc(-n2cnc3ccccc32)n1	-6.7%	34.1	7.1%
CCOC(=O)c1c(N)nn(C(=O)C(C)C)c1-c1ccccc1	-3.0%	-17.1	-26.3%
O=[N+]([O-])c1ccccc1Oc1ccc(C(F)(F)F)cn1	x	x	-0.7%
O=C(Cn1cnc2c(cnn2-c2ccc(F)cc2)c1=O)NCC1CCCO1 (configuration not stated)	-19.9%	-13.2	1.6%
N#CC1=C(SCC(=O)c2ccccc2)NC2=C(C(=O)CCC2)C1c1ccco1 (configuration not stated)	-111.4%	-89.4*	11.2µM*
N#C/C(=C\c1c[nH]c2ccccc12)C(=O)Nc1ncc(Cc2ccc(Cl)cc2Cl)s1	17.9%[10 µM]	-29.9	u
Cc1[nH]n(-c2ccccc2)c(=O)c1/C=N/N(c1ccccc1)c1ccccc1	41.7%[10 µM]	x	5.5%[9.22 µM]
Cc1ccc(-n2nnnc2SCC(=O)c2cc(C)n(-c3cc(C)on3)c2C)cc1	1.8%[10 µM]	-27.0	-1.3%
CCC(=O)Nc1cc(SCCO)cc([N+](=O)[O-])c1	-19.7%	20.1	-6.4%
CCC(C)n1cnc2c(=O)oc3ccccc3c21 (configuration not stated)	18.1%	15.1	10.4%[9.22 µM]
O=C(NCc1cccs1)c1cc(-c2cccc(Cl)c2)on1	-5.8%	-124.1*	15.2%
CCOc1ccc(N=Cc2c(C)[nH]n(-c3nc4ccccc4[nH]3)c2=O)cc1	-36.1%[1.9 µM]	72.0	4.0%
SMILES	HTT ATP protect	PNC assembly inh	HttQ103 aggreg
CCOC(=O)N/N=C/c1c(C)nn(-c2ccccc2Cl)c1Cl	18.6%[10 µM]	-8.9	1.2%
COc1ccc(C2CC(c3ccc(F)cc3)n3nc(NS(C)(=O)=O)nc3N2)cc1 (configuration not stated)	-4.0%[10 µM]	x	2.7%[9.22 µM]
Cc1ccc2c(c1)C(c1ccccc1)C(=O)O2 (configuration not stated)	-0.4%[10 µM]	x	0.9%[9.22 µM]
CCCc1cc(C(=O)N2CCN(S(=O)(=O)c3ccc(OC)c(OC)c3)CC2)cs1	-1.1%	u	-24.1%
N#Cc1ccc(-c2ccco2)nc1SCC(=O)c1ccc(Cl)cc1	-14.3%	-5.9	-16.8%
CN(C)c1ncnc2c1ncn2C1OC(CO)C(O)C1O (configuration not stated)	-103.4%	41.1	4.47µM*
COc1cc(/C=C/C(=O)OCC(=O)NC(=O)NC(C)C)ccc1O	10.2%[10 µM]	x	21.7%[9.22 µM]
COc1ccccc1-c1nnc(N(C)C(=O)C2CCCO2)s1 (configuration not stated)	-14.9%[10 µM]	7.3	2.4%[9.22 µM]
CN1CCN(C2=Cc3ccccc3Sc3cc(F)c(F)cc32)CC1	-15.3%[10 µM]	-87.6*	20µM*
CSc1nc(Oc2ccc(Cl)cc2)c2sccc2n1	-14.9%[10 µM]	u	-1.6%
CN(C)C(=O)N1CCCC(C(=O)NCc2ccccc2)C1 (configuration not stated)	8.3%[10 µM]	-90.9*	-4.9%
CCn1c(=O)c2c(cnn2C)c2ccccc21	-0.2%	-13.8	8.91µM*
CCOc1ccccc1C(=O)Nc1nnc(SCC(=O)N2CCOCC2)s1	-16.2%	x	-9.2%
COc1ccccc1NC(=O)C1CCCN(S(=O)(=O)c2cnc[nH]2)C1 (configuration not stated)	3.6%	8.5	-1.7%
O=C(Nc1ccc(-c2cn3ccccc3n2)cc1)c1ccc(Cl)cc1	-99.2%[10 µM]	43.4	2.82µM*
CCCN(CC(=O)Nc1ccc(C)cc1Br)CC(=O)Nc1ccc(F)c(F)c1F	-1.3%[1.9 µM]	40.0	5.4%
CCCCCCCCC[n+]1cccc2c3ccccc3ccc21	-70.0%	-1.6	2.51µM*
Cc1cnc(NC(=O)c2ccc(OCC3CCCO3)cc2)s1 (configuration not stated)	-168.7%	x	9.9%
Cn1c(C(=O)N2CCN(c3ccc(F)cc3)CC2)cc2c(=O)n(C)c3ccccc3c21	-5.3%	x	x
CCC(=O)N(C)CCc1cc2c(c(OC)c1/C=N/NC(=O)c1ccncc1)OCO2	-14.0%[10 µM]	x	-19.1%[9.22 µM]
CCOC(=O)c1oc2ccccc2c1CN1CCN(C(=O)c2ccccc2)CC1	-3.6%[10 µM]	-109.4*	16.0%
N#C/C(=C\c1ccc(N2CCOCC2)o1)c1ccccc1	8.4%	-90.1*	u
CCCCOC(=O)C1=C(C)NC2(O)c3ccccc3C(=O)C12O (configuration not stated)	18.7%	8.2	-8.5%
COc1cc(NC(=O)COC(=O)Cc2ccc(-c3ccccc3)cc2)cc(OC)c1	x	-102.4*	0.9%
CCc1nc(SCc2nc3ccccc3[nH]2)c2oc3ccccc3c2n1	1.6%	-25.5	11.6%
SMILES	HTT ATP protect	PNC assembly inh	HttQ103 aggreg
CCCc1nc2sc3ccccc3c(=O)c2c(=O)n1CCOC	-5.1%	9.2	-13.9%
O=C(NCC1CCCO1)C1CCN(C2CCN(C3CCCCCC3)CC2)CC1 (configuration not stated)	12.8%[10 µM]	x	13.1%[9.22 µM]
O=C(Nc1ccc2c(c1)oc1ccc(S(=O)(=O)N3CCCC3)cc12)C1CC1	-1.1%	28.0	-7.4%
CCOC(=O)C1=C(c2ccccc2)Nc2ncnn2C1c1cc(OC)cc(OC)c1OC (configuration not stated)	-2.3%	u	18.5%
COCCNc1cc(C)nc2cc(-c3ccc(C)cc3)nn12	-125.7%	x	0.8%
COc1ccc(CCNC(=O)C2CCN(S(=O)(=O)c3cc(OC)ccc3OC)CC2)cc1	-12.1%[0.074 µM]	-83.4*	8.9%
CCCOc1ccc(CSC2=NCCN2)cc1[N+](=O)[O-]	-7.4%	31.9	-9.5%
O=C(CN1CCC(NC(=O)c2ccccc2)CC1)NCc1ccccc1F	-4.3%[10 µM]	-22.1	0.3%
O=C(Cn1cnc2c(nnn2Cc2ccccc2F)c1=O)N1CCN(c2ccccc2)CC1	-2.3%[10 µM]	-82.7*	1.6%
CCc1ccc(/C=N/NC(=O)c2ccccn2)cc1	-58.7%[10 µM]	x	7.0%[9.22 µM]
Cc1ccccc1-n1c(SCC(=O)N2CCN(c3ccccc3)CC2)nnc1-c1ccncc1	-11.8%	-12.6	-4.6%
CCN(CC)C(=O)c1sc2nc(Cc3ccccc3)[nH]c(=O)c2c1C	-12.9%	x	4.2%[9.22 µM]
